Measurements taken from the supplement of paper PMC10849652.
Of roughly 8,800 targets only a part is listed; those with a hit were picked by preference. About 0.5% of all pairs of compound and target were hits.

Columns and labels:
Assay in all cases: log2 fold change, soluble protein after heating vs DMSO (PISA); higher = thermal stabilisation; K562 lysate, 10 uM; active = over 0.2 and 3.5 SD of the protein, either way, in both replicates (recomputed)
[1] = compound: C=CC(=O)N1CCC[C@@H](n2nc(-c3ccc(Oc4ccccc4)cc3)c3c(N)ncnc32)C1 [ibrutinib]
How it was run: (§1)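 Log-two fold change in thermal stability relative to solvent controls is reported from duplicates. For each sample, crude K562 extract from dounce-homogenised pellets in PBS pH 7.4 with 1 mM MgCl2, at 1 mg/mL protein, was treated with 10 μM compound for 30 min. Aliquots heated for 3 min across 48°C-58°C were pooled, brought to 0.5% NP-40 at 4°C and cleared at 21,000xg for 90 min. The supernatant was quantified by TMTpro 16plex LC-MS/MS with channel sums equalised.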

[2] = compound: CC(=O)c1cnc2ccc(-c3cc(Cl)c(O)c(Cl)c3)nc2c1N[C@H]1CC[C@H](CN(C)C)CC1
How it was run: as §1

[3] = compound: CC(C)(C)Cn1c(N)nc2ccc(-c3[nH]c(C(C)(C)C)nc3-c3ccc(F)cc3)nc21 [ralimetinib]
How it was run: as §1

[4] = compound: CC(C)(O)CC(=O)NCCn1ccc2ncnc(Nc3ccc(Oc4cccc(C(F)(F)F)c4)c(Cl)c3)c21
How it was run: as §1

[5] = compound: CC(C)C1=C2N=C(C=C(N2N=C1)NCC3=CC=CC=C3)NCCCCCCN
How it was run: as §1

[6] = compound: CC1=C(C(CC(=O)N1)C2=CC=C(C=C2)C(F)(F)F)C(=O)NC3=C(C=C4C(=C3)C=NN4)F
How it was run: as §1

[7] = compound: CC1=C(C2=C(C=C1)C(=O)C3=CC=CC=C3N2CCCN)C
How it was run: as §1

[8] = compound: CC1=C(C=C(C=C1)NC(=O)C2=CC(=CC=C2)C(C)(C)C#N)NC3=CC4=C(C=C3)N=CN(C4=O)C
How it was run: as §1

[9] = compound: CC1=C(C=C(C=C1)NC(=O)C2=CC(=CC=C2)N(C)C)NC(=O)C3=CC=C(C=C3)O
How it was run: as §1

[10] = compound: CC1=CC=C(C=C1)SC2=C3C=C(SC3=CN=C2)C(=O)N
How it was run: as §1

[11] = compound: CCCS(=O)(=O)Nc1ccc(F)c(C(=O)c2c[nH]c3ncc(-c4ccc(Cl)cc4)cc23)c1F [vemurafenib]
How it was run: as §1

[12] = compound: CCCS(=O)(=O)Nc1ccc(F)c(C(=O)c2c[nH]c3ncc(Cl)cc23)c1F
How it was run: as §1

[13] = compound: CCN(CCCOc1ccc2c(Nc3cc(CC(=O)Nc4cccc(F)c4)[nH]n3)ncnc2c1)CCOP(=O)(O)O [barasertib]
How it was run: as §1

[14] = compound: CC[C@@H]1C(=O)N(C)c2cnc(Nc3ccc(C(=O)NC4CCN(C)CC4)cc3OC)nc2N1C1CCCC1
How it was run: as §1

[15] = compound: CC[C@@H]1C(=O)N(C)c2cnc(Nc3ccc(C(=O)N[C@H]4CC[C@H](N5CCN(CC6CC6)CC5)CC4)cc3OC)nc2N1C(C)C [volasertib]
How it was run: as §1

[16] = compound: CCn1c(C(=O)N(C2CC2)C2CC2)cc2c3c(ncn3C)c(Nc3cc(C)n(C)n3)nc21
How it was run: as §1

[17] = compound: CCn1cc(-c2ccnc3[nH]c(-c4cccc(CN(C)C)c4)cc23)c(-c2ccc(NC(=O)N(C)C)cc2)n1
How it was run: as §1

[18] = compound: CN1CCC(CNc2ccc3ncc(-c4cccc(OC(F)(F)F)c4)n3n2)CC1
How it was run: as §1

[19] = compound: CN1CCN(CCOc2cc(OC3CCOCC3)c3c(Nc4c(Cl)ccc5c4OCO5)ncnc3c2)CC1 [saracatinib]
How it was run: as §1

[20] = compound: CN1CCN(c2nc(C3=C(c4c[nH]c5ccccc45)C(=O)NC3=O)c3ccccc3n2)CC1 [sotrastaurin]
How it was run: as §1

Measured: log2 fold change

IMPDH1 isoform 6 (UniProt P20839)
Chain of UniProt P20839 (P20839 whole entry, looked up): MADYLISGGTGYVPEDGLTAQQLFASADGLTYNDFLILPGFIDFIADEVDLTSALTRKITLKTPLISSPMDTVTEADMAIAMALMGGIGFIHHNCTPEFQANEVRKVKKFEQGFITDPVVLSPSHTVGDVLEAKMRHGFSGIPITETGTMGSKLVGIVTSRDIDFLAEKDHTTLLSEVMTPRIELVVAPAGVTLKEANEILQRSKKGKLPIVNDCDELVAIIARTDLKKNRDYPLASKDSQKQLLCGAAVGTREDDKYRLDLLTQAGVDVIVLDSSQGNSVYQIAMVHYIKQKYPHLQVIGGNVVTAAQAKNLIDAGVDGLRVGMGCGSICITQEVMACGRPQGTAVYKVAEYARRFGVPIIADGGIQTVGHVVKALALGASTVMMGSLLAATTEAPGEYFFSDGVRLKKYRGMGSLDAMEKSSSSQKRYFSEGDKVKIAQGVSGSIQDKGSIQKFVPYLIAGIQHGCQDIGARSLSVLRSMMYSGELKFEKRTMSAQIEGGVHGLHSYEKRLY
inactive: [1] -0.007 | [2] 0.009 | [3] 0.034 | [4] -0.007 | [5] 0.01 | [6] -0.039 | [7] 0.033 | [8] 0.014 | [9] -0.005 | [10] -0.004 | [11] -0.006 | [12] -0.015 | [13] -0.01 | [14] 0.003 | [15] -0.002 | [16] -0.006 | [17] -0.128 | [18] 0.021 | [19] 0.003 | [20] -0.024

GSTCD (UniProt Q8NEC7)
Chain of UniProt Q8NEC7 (Q8NEC7 whole entry, looked up): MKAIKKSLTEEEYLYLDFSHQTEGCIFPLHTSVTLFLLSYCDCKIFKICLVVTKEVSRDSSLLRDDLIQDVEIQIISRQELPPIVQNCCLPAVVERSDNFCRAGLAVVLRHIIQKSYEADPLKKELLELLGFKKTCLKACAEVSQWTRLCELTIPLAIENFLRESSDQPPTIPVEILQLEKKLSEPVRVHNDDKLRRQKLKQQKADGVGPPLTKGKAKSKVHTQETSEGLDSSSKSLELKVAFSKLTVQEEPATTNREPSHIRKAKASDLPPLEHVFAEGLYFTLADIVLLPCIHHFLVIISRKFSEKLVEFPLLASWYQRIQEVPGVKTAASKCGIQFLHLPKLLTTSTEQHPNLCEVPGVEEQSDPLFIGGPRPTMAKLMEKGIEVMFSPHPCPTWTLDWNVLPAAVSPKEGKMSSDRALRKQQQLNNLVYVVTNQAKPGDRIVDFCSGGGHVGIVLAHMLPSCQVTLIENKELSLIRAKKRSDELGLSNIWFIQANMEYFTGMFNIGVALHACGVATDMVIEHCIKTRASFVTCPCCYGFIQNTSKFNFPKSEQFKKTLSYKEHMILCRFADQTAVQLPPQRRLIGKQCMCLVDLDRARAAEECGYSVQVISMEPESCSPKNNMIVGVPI
inactive: [1] 0.057 | [2] -0.01 | [3] 0.033 | [4] -0.023 | [5] -0.038 | [6] 0.044 | [7] -0.04 | [8] 0.051 | [9] -0.003 | [10] 0.011 | [11] 0.028 | [12] 0.057 | [13] -0.039 | [14] -0.018 | [15] -0.05 | [16] 0.011 | [17] -0.055 | [18] -0.015 | [19] 0.034 | [20] 0.037

KDM5C (UniProt P41229)
inactive: [1] 0.089 | [2] -0.132 | [3] 0.005 | [4] -0.02 | [5] 0.015 | [6] 0.01 | [7] 0.012 | [8] -0.013 | [9] 0.031 | [10] 0.001 | [11] 0.001 | [12] 0.036 | [13] 0.096 | [14] -0.031 | [15] 0.004 | [16] -0.001 | [17] -0.028 | [18] -0.059 | [19] 0.008 | [20] 0.019

GNB1 (UniProt P62873)
inactive: [1] 0.018 | [2] -0.018 | [3] -0.036 | [4] 0.057 | [5] 0.003 | [6] -0.052 | [7] 0.076 | [8] 0.145 | [9] -0.076 | [10] -0.011 | [11] -0.048 | [12] 0.124 | [13] -0.016 | [14] -0.081 | [15] 0.008 | [16] -0.037 | [17] -0.072 | [18] 0.05 | [19] -0.038
active: [20] -0.287

HS1BP3 (UniProt Q53T59)
Chain of UniProt Q53T59 (Q53T59 whole entry, looked up): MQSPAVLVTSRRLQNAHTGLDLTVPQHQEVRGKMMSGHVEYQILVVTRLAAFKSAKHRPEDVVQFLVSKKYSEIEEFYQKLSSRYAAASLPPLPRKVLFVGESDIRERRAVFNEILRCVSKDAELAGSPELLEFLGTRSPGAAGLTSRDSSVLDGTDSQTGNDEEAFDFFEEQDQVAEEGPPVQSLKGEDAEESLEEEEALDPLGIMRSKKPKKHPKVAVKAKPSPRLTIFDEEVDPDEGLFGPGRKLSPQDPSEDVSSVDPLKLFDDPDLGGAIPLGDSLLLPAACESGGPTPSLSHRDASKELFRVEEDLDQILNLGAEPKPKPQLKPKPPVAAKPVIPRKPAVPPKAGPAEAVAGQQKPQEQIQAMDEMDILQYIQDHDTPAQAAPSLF
inactive: [1] -0.01 | [2] 0.001 | [3] 0.017 | [4] 0 | [5] -0.013 | [6] 0.005 | [7] 0.056 | [8] 0.016 | [9] -0.005 | [10] -0.013 | [11] -0.003 | [12] -0.012 | [13] 0.056 | [14] 0.029 | [15] -0.002 | [16] 0.014 | [17] -0.238 | [18] 0.092 | [19] 0.082 | [20] 0.013

ILKAP (UniProt Q9H0C8)
Chain of UniProt Q9H0C8 (Q9H0C8 whole entry, looked up): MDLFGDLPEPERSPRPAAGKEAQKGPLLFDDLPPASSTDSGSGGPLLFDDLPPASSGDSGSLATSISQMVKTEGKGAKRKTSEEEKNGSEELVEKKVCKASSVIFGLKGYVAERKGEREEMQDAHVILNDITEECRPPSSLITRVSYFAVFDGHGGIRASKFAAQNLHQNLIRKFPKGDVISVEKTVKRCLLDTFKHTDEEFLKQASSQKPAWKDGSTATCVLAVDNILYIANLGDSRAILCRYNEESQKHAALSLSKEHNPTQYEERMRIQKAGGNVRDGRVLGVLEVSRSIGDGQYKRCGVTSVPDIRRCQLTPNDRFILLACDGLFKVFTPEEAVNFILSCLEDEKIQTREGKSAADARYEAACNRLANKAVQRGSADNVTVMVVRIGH
inactive: [1] -0.018 | [2] 0 | [3] -0.007 | [4] 0.031 | [5] -0.032 | [6] 0.007 | [7] 0.037 | [8] -0.016 | [9] 0 | [10] -0.002 | [11] -0.037 | [12] -0.01 | [13] -0.04 | [14] -0.048 | [15] -0.017 | [16] 0.002 | [17] 0.016 | [18] 0 | [19] -0.013 | [20] 0.021

HNRNPM (UniProt P52272)
inactive: [1] -0.031 | [2] 0.024 | [3] 0.034 | [4] -0.048 | [5] 0.02 | [6] 0.051 | [7] 0.062 | [8] -0.183 | [9] 0.021 | [10] 0.007 | [11] -0.017 | [12] -0.013 | [13] 0.079 | [14] 0.027 | [15] -0.107 | [16] 0.046 | [17] -0.017 | [18] -0.01 | [19] 0.055 | [20] 0.024

KARS1 (UniProt Q15046)
Chain of UniProt Q15046 (Q15046 whole entry, looked up): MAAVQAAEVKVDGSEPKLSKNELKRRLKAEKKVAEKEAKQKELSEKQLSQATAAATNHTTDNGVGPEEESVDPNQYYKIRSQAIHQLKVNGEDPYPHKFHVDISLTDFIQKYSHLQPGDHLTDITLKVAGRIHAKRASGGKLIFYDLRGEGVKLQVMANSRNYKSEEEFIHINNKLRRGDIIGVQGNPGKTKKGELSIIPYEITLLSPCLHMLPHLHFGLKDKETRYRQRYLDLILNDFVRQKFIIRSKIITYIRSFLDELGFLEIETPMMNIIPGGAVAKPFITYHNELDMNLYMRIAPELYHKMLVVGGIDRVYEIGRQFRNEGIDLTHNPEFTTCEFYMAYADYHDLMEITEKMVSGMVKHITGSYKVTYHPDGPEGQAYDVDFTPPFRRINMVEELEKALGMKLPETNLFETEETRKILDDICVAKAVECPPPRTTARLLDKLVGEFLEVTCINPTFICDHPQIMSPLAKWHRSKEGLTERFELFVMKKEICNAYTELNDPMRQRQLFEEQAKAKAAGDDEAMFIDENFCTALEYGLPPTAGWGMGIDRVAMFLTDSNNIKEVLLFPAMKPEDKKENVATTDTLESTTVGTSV
inactive: [1] 0.009 | [2] 0.012 | [3] 0.016 | [4] 0.018 | [5] 0.001 | [6] -0.011 | [7] 0.024 | [8] -0.014 | [9] 0.015 | [10] 0.029 | [11] 0.003 | [12] -0.002 | [13] 0.002 | [14] -0.072 | [15] -0.026 | [16] 0.024 | [17] 0.046 | [18] -0.052 | [19] 0.004 | [20] 0.004

GLB1 (UniProt P16278)
Chain of UniProt P16278 (P16278 whole entry, looked up): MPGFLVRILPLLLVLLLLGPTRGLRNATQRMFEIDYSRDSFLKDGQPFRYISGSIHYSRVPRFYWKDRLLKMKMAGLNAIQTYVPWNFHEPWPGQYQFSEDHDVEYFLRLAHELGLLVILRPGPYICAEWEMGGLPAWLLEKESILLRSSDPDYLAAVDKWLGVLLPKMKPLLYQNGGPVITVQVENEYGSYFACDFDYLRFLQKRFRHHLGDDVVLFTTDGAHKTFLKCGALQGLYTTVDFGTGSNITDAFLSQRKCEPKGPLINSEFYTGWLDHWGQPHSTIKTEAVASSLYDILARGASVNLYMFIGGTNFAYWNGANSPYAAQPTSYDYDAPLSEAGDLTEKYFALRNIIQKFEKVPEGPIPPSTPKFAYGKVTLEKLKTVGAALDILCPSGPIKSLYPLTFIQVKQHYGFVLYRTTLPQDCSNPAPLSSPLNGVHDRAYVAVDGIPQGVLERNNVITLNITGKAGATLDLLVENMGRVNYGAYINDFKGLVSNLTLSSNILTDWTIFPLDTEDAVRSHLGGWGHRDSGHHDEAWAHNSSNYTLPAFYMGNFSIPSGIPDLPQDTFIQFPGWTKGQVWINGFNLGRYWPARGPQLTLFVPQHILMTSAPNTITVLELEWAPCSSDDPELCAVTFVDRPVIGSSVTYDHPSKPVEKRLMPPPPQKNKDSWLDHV
inactive: [1] 0.002 | [2] -0.008 | [3] -0.005 | [4] -0.03 | [5] 0.003 | [6] -0.009 | [7] -0.001 | [8] -0.011 | [9] 0.025 | [10] 0.015 | [11] -0.034 | [12] 0.012 | [13] -0.029 | [14] 0.02 | [15] -0.045 | [16] -0.017 | [17] -0.066 | [18] 0.019 | [19] -0.032 | [20] 0.043

INTS14 (UniProt Q96SY0)
Chain of UniProt Q96SY0 (Q96SY0 whole entry, looked up): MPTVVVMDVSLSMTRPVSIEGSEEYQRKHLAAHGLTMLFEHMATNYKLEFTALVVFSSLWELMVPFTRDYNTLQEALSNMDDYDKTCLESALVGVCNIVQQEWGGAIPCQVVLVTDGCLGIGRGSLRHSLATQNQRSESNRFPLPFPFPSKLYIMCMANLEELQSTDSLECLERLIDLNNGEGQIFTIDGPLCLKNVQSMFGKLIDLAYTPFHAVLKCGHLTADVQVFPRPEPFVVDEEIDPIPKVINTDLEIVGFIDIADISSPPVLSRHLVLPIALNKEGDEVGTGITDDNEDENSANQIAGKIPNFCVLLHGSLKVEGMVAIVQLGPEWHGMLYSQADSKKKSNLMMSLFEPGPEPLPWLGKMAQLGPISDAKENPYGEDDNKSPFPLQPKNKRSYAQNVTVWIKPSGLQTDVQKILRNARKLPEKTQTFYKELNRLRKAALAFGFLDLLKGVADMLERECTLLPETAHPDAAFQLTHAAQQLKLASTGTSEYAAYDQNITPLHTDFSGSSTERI
inactive: [1] -0.006 | [2] -0.008 | [3] 0.023 | [4] -0.012 | [5] -0.048 | [6] -0.003 | [7] -0.029 | [8] -0.004 | [9] 0.006 | [10] -0.01 | [11] -0.046 | [12] 0.034 | [13] -0.021 | [14] 0.019 | [15] -0.013 | [16] -0.017 | [17] -0.071 | [18] 0.008 | [19] -0.019 | [20] 0.001

HAUS4 (UniProt Q9H6D7)
Chain of UniProt Q9H6D7 (Q9H6D7 whole entry, looked up): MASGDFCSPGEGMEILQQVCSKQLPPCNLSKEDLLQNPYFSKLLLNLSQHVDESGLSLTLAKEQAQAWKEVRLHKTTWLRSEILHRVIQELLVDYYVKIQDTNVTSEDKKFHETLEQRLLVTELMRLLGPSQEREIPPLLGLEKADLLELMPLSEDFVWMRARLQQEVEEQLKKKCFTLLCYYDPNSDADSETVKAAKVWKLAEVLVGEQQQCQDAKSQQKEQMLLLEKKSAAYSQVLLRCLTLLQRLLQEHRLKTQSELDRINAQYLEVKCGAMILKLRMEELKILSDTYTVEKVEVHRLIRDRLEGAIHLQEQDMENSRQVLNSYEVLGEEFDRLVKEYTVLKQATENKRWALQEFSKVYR
inactive: [1] 0.04 | [2] -0.033 | [3] 0.003 | [4] 0.01 | [5] -0.004 | [6] 0.006 | [7] -0.016 | [8] -0.008 | [9] 0.057 | [10] -0.01 | [11] 0.007 | [12] 0.044 | [13] 0.107 | [14] -0.047 | [15] -0.039 | [16] 0.015 | [17] -0.045 | [18] -0.04 | [19] 0.022 | [20] 0.02

HMGB1 (UniProt P09429)
Chain of UniProt P09429 (P09429 whole entry, looked up): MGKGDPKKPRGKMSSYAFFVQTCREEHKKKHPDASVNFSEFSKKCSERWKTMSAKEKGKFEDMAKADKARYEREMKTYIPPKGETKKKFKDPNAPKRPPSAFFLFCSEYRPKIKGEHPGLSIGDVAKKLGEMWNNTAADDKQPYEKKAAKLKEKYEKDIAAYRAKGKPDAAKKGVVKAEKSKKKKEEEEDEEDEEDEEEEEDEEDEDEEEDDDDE
active: [17] 0.389
inactive: [1] -0.012 | [2] -0.013 | [3] -0.102 | [4] 0.057 | [5] 0.032 | [6] -0.022 | [7] -0.002 | [8] 0.036 | [9] -0.077 | [10] -0.098 | [11] -0.01 | [12] -0.014 | [13] -0.013 | [14] 0.102 | [15] 0.035 | [16] -0.039 | [18] -0.184 | [19] -0.011 | [20] -0.075

IRAK1 (UniProt P51617)
inactive: [1] 0.032 | [2] 0.195 | [3] -0.024 | [4] -0.031 | [5] -0.018 | [6] -0.013 | [7] -0.028 | [8] -0.086 | [9] 0.062 | [10] 0 | [11] 0.086 | [12] -0.033 | [13] -0.01 | [14] -0.089 | [15] -0.134 | [16] 0.041 | [17] -0.135 | [18] 0.043 | [19] -0.016 | [20] -0.029

KHK isoform 2 (UniProt P50053)
inactive: [1] 0.023 | [2] 0.039 | [3] 0.001 | [4] -0.032 | [5] -0.033 | [6] 0.013 | [7] -0.025 | [8] 0.185 | [9] -0.033 | [10] -0.04 | [11] -0.021 | [12] 0 | [13] 0.052 | [14] -0.053 | [15] 0.017 | [16] 0.076 | [18] -0.072 | [19] 0.067 | [20] 0.013
active: [17] 0.404

HEATR3 (UniProt Q7Z4Q2)
inactive: [1] 0.026 | [2] -0.008 | [3] 0.037 | [4] -0.048 | [5] -0.01 | [6] -0.001 | [7] -0.015 | [8] 0.004 | [9] -0.027 | [10] 0.023 | [11] 0.025 | [12] 0.026 | [13] 0.026 | [14] -0.048 | [15] -0.028 | [16] 0.032 | [17] -0.064 | [18] -0.089 | [19] -0.019 | [20] 0.026

HARS (UniProt P12081)
Chain of UniProt P12081 (P12081 whole entry, looked up): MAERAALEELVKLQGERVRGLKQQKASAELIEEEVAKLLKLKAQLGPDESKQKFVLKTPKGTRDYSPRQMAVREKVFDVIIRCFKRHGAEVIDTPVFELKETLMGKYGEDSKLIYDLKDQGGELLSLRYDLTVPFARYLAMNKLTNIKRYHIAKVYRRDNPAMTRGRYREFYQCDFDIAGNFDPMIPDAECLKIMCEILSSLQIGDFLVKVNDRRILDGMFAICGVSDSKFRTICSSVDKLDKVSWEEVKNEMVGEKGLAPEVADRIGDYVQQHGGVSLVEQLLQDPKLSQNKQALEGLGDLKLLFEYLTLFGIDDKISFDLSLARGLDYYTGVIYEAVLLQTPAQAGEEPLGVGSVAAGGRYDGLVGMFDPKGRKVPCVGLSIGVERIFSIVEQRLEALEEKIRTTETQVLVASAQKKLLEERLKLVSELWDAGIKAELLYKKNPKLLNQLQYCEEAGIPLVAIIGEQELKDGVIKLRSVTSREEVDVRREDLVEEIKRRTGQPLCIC
inactive: [1] -0.049 | [2] 0.022 | [3] -0.002 | [4] 0.015 | [5] -0.039 | [6] -0.015 | [7] 0.008 | [8] 0.005 | [9] 0.008 | [10] 0.005 | [11] -0.024 | [12] -0.02 | [13] -0.031 | [14] -0.049 | [15] -0.006 | [16] 0.012 | [17] 0.023 | [18] -0.01 | [19] -0.021 | [20] 0.009
